Rows were chosen to be rich in hits. Some 22% of all compounds tested hit in one or more screens of this group.
Pf growth 48h = inhibits P. falciparum growth in the first generation, 48 h; actives 5.9% (n = 310,000); Potency, µM (doses to about 28.7 µM), actives largely listed as inhibitors; P. falciparum luciferase growth in erythrocytes, 48 h
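Parasite viability was followed by luminescence of a genomically integrated firefly luciferase. Cultures held 0.1% parasitemia at 2% hematocrit (final), incubated under 5% CO2 at 37 C.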
Pf growth 96h = inhibits malaria parasite growth, 96 h. P. falciparum luciferase reporter growth, 96 h. Potency, µM (top dose mostly 28.7 µM), most hits filed as inhibitors. actives 6.9% (n = 320,000). AID 504834
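Two parasite generations (96 h, 37 C, 5% CO2) of compound exposure in infected erythrocytes (0.05% parasitemia, 2% hematocrit). Luciferase-reporter P. falciparum; decreased luminescence indicates inhibited growth, aimed at apicoplast-acting delayed death.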
LmPK inhibitor = inhibitors of Leishmania mexicana pyruvate kinase; Potency, µM (doses to about 57.5 µM), hits mostly inhibitors; purified LmPK, Kinase-Glo ATP luminescence, 1 h; AID 1721; actives 0.37% (n = 290,000)
Target sequence (Q27686 whole entry, looked up): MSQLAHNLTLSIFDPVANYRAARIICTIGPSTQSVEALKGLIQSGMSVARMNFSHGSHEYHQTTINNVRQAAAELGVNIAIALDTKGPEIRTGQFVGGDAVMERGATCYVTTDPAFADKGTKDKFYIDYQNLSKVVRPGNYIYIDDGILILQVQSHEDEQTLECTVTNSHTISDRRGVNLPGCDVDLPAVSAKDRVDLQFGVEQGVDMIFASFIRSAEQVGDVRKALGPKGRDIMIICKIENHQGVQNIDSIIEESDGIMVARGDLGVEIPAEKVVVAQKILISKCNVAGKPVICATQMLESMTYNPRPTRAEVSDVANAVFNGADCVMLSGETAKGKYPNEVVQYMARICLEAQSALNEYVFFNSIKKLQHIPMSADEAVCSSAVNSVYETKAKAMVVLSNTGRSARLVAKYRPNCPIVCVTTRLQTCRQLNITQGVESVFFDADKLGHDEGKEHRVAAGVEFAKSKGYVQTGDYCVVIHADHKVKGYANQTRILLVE
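qHTS format; LmPK 0.1 nM; substrates PEP 0.5 mM and ADP 0.1 mM. One-hour room-temperature incubation, then coupled luciferase luminescence; 0.5 nM enzyme wells mark activation.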
Shiga inhibitor = blocks Shiga toxin action in Vero cells | inhibition, % at 38.7 µM | Vero cells, Shiga toxin protein synthesis inhibition reporter | actives 9.2% (n = 290,000); in the data active = inhibition mostly above about 28%, no sharp cut-off; inactive = mostly below about 43%
CHX counter = counter-screen hit for Shiga toxin inhibitors, cycloheximide | cell reporter, cycloheximide protein synthesis inhibition counterscreen | max response, % | actives 12% (n = 300,000) | AID 2314; in the data active = max response mostly above about 13%, no sharp cut-off; inactive = mostly below about 14%; also: read at 38.3 µM for the half of the compounds with a filed dose
Hits are given with their value; - = inactive; ? = inconclusive; . = no result given; [ ] = another dose, or the depositor's remark. Unless noted, calls follow the shape of the dose curve; as a rule, active = well fitted inhibition curve with a large enough effect; inconclusive = small, poorly fitted or top-dose-only effect, or another doubt; inactive = no such curve, though single readings can be large or run the other way.

SMILES	Pf growth 48h	Pf growth 96h	LmPK inhibitor	Shiga inhibitor	CHX counter
CCN(CC)c1ccc(/C=N/NC(=O)c2nnn(-c3nonc3N)c2-c2ccc(C)cc2)cc1	?	5.86µM	-	-	-
O=C(Nc1cccc(Cl)c1)c1csc(-c2ccccc2)n1	-	-	-	-	43.0
Cc1ncc([N+](=O)[O-])n1CCOC(=O)c1ccc(Cl)cc1Cl	-	-	-	-	-
COCCCn1c(SCC(=O)Nc2ccc(C(=O)OC)cc2)nc2ccccc2c1=O	8.28µM	?	-	-	-
COCCNC(=S)N1CCc2cc(OC)c(OC)cc2C1c1cccs1 (centres undefined)	2.94µM	5.86µM	-	-	-
COc1ccc(NC(=O)COC(=O)C2CCN(S(=O)(=O)c3cccs3)CC2)cc1	-	-	-	-	-
N#CC1(NC(=O)COC(=O)Cn2[nH]c(=O)c3ccccc3c2=O)CCCCC1	-	-	.	.	.
C/C(=N/NC(=O)c1cccs1)c1cccc(NC(=O)C2CC2)c1	-	?	-	95.4	38.5
Cc1oc(-c2cccc(Cl)c2)nc1CS(=O)(=O)CC(=O)NCCCN1CCOCC1	?	?	-	-	-
CCCN(CC(=O)Nc1ccccc1OC)C(=O)c1cc2ccccc2o1	-	?	-	-	-
Cc1ccc(-n2ncc3c(=O)n(CC(=O)N(C)C)cnc32)cc1C	-	?	-	-	14
O=C(C1CCCN(S(=O)(=O)c2ccc(Br)s2)C1)N1CCCCCC1 (centres undefined)	?	-	-	-	-
N#Cc1c(-c2ccccc2)nc(SCC(=O)Nc2ccccc2)[nH]c1=O	-	-	-	-	-
COc1cccc2sc(NN)nc12	-	?	-[11.5 µM]	-	-
COc1ccc2oc(=N)c(C(=O)Nc3ccc(C)cc3)cc2c1	-	?	-	-	-
CCc1nc2ccccc2n1CC(=O)Nc1cc(C)on1	-	4.65µM	-	-	-
Oc1ccccc1N=Nc1nc(-c2ccccc2)c(-c2ccccc2)[nH]1	.	2.1µM	-	-	-
O=C(Nc1ccc([N+](=O)[O-])cc1)N1CCCCCC1	-	?	-	50	41
Cc1ccccc1Nc1nc(-c2sc(NC(=O)c3ccco3)nc2C)cs1	11.7µM	?	-	-	-
c1ccc(-n2cnnc2SCc2cn3cccnc3n2)cc1	-	?	-	-	-
C=CCN(CC=C)S(=O)(=O)c1ccc2nc(NC(=O)C(C)C)sc2c1	?	.	-	-	-
N#CC1=C(N)N2C(=C(C#N)C1c1ccccc1)Sc1ccccc12 (centres undefined)	-	-	-	-	-
O=C(CCCc1ccccc1)N1CCN(C2CCCCC2)CC1	-	?	-	.	29.3
COc1ccc(S(=O)(=O)Nc2c(C)cc(C)cc2C)c2cccnc12	-	-	-	-	-
CC(C)NC(=O)CSc1c2c(nc3ccccc13)CCCC2	-	-	-	-	-
SMILES	Pf growth 48h	Pf growth 96h	LmPK inhibitor	Shiga inhibitor	CHX counter
CCOC(=O)c1sc(NC(=O)CCN2CCN(CC)CC2)c(C(=O)OCC)c1C	?	?	-	-	-
O=C(O)CN1C(=O)C(=O)N(Cc2ccc(Cl)c(Cl)c2)C1=O	-	?	-	-	-
COCCn1c(SCC(=O)Nc2ccc(S(=O)(=O)N(C)C)cc2)nc2ccccc21	.	4.15µM	-	-	-
COc1ccccc1N(C)S(=O)(=O)c1ccc(C(=O)OCC(=O)c2c[nH]c3ccccc23)cc1	?	?	-	-	-
O=C(c1cc([N+](=O)[O-])cc([N+](=O)[O-])c1)N(Cc1nnc(-c2ccccc2Cl)o1)C1CC1	?	12µM	-	-	-
Cc1csc(N(C)C(=O)CSc2nnc(COc3cccc4ccccc34)o2)n1	-	?	-	-	-
CSc1ccccc1NC(=O)CN1CCN(S(=O)(=O)c2ccccc2[N+](=O)[O-])CC1	9.3µM	9.3µM	.	.	.
CCN(CC)S(=O)(=O)c1ccc(OC)c(NC(=O)C(Cc2ccccc2)N2C(=O)c3ccccc3C2=O)c1 (centres undefined)	-	-	-	-	-
CCOC(=O)C1CCN(C(=O)COC(=O)c2ccc([N+](=O)[O-])o2)CC1	?	12µM	.	.	.
C/C(N)=C(/C#N)C(=O)CSc1nnc(Nc2ccccc2C)s1	-	7.4µM	-	51	46
Cc1cc(/C=N/Nc2ccc([N+](=O)[O-])cn2)c(C)n1-c1ccc(C(=O)O)cc1	-	?	-	-	-
Cc1ccccc1/C=C1\CCCc2ccccc2C1=O	-	-	?	80	45
CCCCCNC(=O)CCc1ccccc1	-	-	-	-	13
O=c1nccc(SCc2ccc(Cl)cc2Cl)[nH]1	-	-	-	-	-
CN(CC(=O)NCc1ccccc1)Cc1cccc(F)c1	-[0.00184 µM]	-	-	-	-

Screening results: PubChem, National Center for Advancing Translational Sciences (NCATS)
